# Laboratory results taken from PubChem BioAssay.
# Values joined by “and” are separate entries in the source; they are usually repeats but may differ in a detail not shown here. Equal values may be shown once. Active and inactive are the calls of the source.
# What was measured:
# Albumin (Bos taurus) = Albumin (Bos taurus) (UniProt P02769); experiment: bovine serum albumin binders on microarray, profiling panel, artefact control for SMM control protein annotation, biochemical, small-molecule microarray, Alexa647 label, 635/667 nm fluorescence (AID 1118); settings: BSA-A647 binding, fluorescence 635 nm, higher = more signal;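 further: score merges 667 nm emission intensity and signal-to-noise per printed compound spot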
# [1] = small-molecule microarray binders of probe aXIP, primary screen, biochemical, NeuroSMM set, 635/667 nm fluorescence (AID 1119); settings: higher = more signal, called active from +8 up or from −8 down;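 further: probe is the protein aXip251-270 applied at 1 µg/mL to compound-printed slides; binding of probe to printed compounds measured as 667 nm fluorescence plus signal to noise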
# [2] = small-molecule binders of probe aNOTCH3, primary screen, biochemical, small-molecule microarray, 635/667 nm fluorescence (AID 1120); settings: higher = more signal;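 further: probe is a biotin-tagged antibody raised against NOTCH3 rather than NOTCH3 protein; score merges spot fluorescence near 667 nm with spot signal to noise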
# [3] = small-molecule binders of probe aNOTCH2, primary screen, biochemical, small-molecule microarray, 635/667 nm fluorescence (AID 1121); settings: higher = more signal;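 further: score merges feature fluorescence read at 667 nm with its signal to noise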
# [4] = target: Carbonic anhydrase 2 (Homo sapiens) (UniProt P00918); experiment: CAII small-molecule binders, profiling panel, biochemical, small-molecule microarray, Alexa647-labelled CAII (AID 1122); settings: CAII-A647 binding fluorescence, higher = more signal
# [5] = COS7 lysate on small-molecule microarray, probe aHis, 635 nm (AID 1123); settings: COS7 cell lysate, fluorescence, higher = more signal;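 further: z-score combines 667nm fluorescence intensity with signal-to-noise per printed compound spot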
# [6] = compound binding in COS7 lysate, probe aLAP1, primary screen, cell lysate, small-molecule microarray (AID 1124); settings: probe aLAP1, fluorescence, higher = more signal;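 further: lysate comes from COS7 cells expressing LAP1 and is applied at 0.3 µg/mL; score merges spot fluorescence near 667 nm with signal-to-noise over triplicate slides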
# Sam68 (KHDRBS1) = experiment: Sam68 small-molecule binders, primary screen, biochemical, small-molecule microarray, 635 nm fluorescence (AID 1125); settings: small-molecule microarray binding, higher = more signal;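 further: score merges 667 nm channel intensity with signal to noise over triplicate slides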
# [7] = tested on: Chordin-like protein 2 (CHRDL2); experiment: CHRDL2 small-molecule binders, primary screen, biochemical, small-molecule microarray, 635 nm fluorescence (AID 1126); settings: small-molecule microarray binding, fluorescence 635 nm; higher = more signal;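 further: printed compound slides probed with Chrdl2 protein at 4 µg/mL for 1 h at 4 C; score merges 667 nm emission intensity with signal to noise over three replicate slides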
# [8] = target: Concanavalin-A (Canavalia ensiformis) (UniProt P02866); experiment: ConA small-molecule binders, primary screen, artefact control for SMM control protein annotation, biochemical, small-molecule microarray, Alexa647 label, 635 nm (AID 1127); settings: ConA-A647 binding fluorescence, higher = more signal;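 further: z combines 667 nm emission intensity with signal-to-noise across three replicate slides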
# Sequence of Concanavalin-A (Canavalia ensiformis) (P02866 whole entry, looked up): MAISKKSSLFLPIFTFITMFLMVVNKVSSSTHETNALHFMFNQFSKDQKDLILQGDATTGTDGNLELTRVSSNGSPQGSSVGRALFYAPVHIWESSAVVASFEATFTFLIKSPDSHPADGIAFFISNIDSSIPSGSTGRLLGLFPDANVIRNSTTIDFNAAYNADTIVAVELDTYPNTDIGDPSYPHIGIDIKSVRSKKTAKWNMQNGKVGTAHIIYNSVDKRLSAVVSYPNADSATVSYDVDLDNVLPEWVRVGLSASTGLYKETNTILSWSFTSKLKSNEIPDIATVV
# Sequence of Albumin (Bos taurus) (P02769 whole entry, looked up): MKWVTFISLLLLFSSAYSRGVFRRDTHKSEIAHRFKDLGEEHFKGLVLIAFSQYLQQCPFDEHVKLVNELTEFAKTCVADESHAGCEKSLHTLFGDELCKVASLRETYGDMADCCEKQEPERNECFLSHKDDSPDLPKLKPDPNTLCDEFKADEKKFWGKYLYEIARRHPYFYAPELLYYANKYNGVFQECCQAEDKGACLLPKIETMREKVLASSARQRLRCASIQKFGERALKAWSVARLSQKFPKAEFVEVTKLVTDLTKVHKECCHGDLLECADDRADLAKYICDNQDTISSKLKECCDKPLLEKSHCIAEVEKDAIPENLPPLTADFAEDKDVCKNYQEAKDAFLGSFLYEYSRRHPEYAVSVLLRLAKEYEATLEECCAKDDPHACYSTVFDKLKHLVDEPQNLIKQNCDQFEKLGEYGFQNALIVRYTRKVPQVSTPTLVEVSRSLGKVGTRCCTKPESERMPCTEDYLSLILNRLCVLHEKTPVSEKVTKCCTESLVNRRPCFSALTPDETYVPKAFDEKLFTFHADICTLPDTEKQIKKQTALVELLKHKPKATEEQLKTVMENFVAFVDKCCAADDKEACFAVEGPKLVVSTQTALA
SMILES,composite z-score (Albumin (Bos taurus)),composite Z-score [1],composite z-score [2],composite z-score [3],composite z-score [4],composite z-score [5],composite z-score [6],composite z-score (Sam68 (KHDRBS1)),composite z-score [7],composite z-score [8]
CCOC(=O)[C@@H]1CC2O[C@]23C[C@@H]1C(=O)N1CCC[C@@H]1[C@H]3O[Si](C)(C)C(C)(C)C (stereo not given in full),-0.8 and -0.548,0.223 (inactive) and 0.413 (inactive),-0.11 and -0.128,-0.2 and -0.0949,-0.396 and 0.106,-0.645 and 0.205,-0.452 and 0.103,-1.37 and -0.191,0.1 and -0.201,-1.82 and -0.262
CC(CO)N1C(=O)[C@@H]2C3C(=O)OCCC=C[C@H]3OC23C=CCN(Cn2nnc4ccccc42)C(=O)[C@@H]13 (stereo not given in full),-0.169 and 0.923,0.318 (inactive) and 0.418 (inactive),-0.374 and -0.15,-0.14 and -0.0191,0.939 and 0.856,0.342 and -0.478,0.102 and 0.397,-0.821 and -0.291,-2.19 and 0.0479,-0.221 and -0.0699
COC(=O)C1=C(C)N(Cc2ccccc2)[C@]23O[C@](C(=O)OC)(C(=O)N2[C@@H]1c1ccccc1)[C@H]1C(=O)N(C)C(=O)[C@H]13,0.899 and 0.489,-0.0443 (inactive) and 0.0886 (inactive),-0.212 and 0.0751,-0.116 and -0.148,0.354 and 0.309,0.909 and 0.901,0.262 and -0.0393,1.19 and 0.0927,0.0101 and 0.385,1.08 and -0.174
C=CCN(C(=O)C1N(c2c(Cl)cccc2CO)C(=O)C2C(C(=O)O)C3C=CC21O3)C(C)(C)C (stereo not given),0.393 and -0.872,0.0388 (inactive) and -0.166 (inactive),-0.479 and -0.47,-0.253 and -0.185,0.791 and -0.713,-0.556 and -0.856,-0.0145 and -0.779,-1.2 and -2.06,-2.06 and -2.92,-1.09 and -0.331
CCOC(=O)NN=C1C[C@@H](O)[C@@H](O)[C@@H]2[C@@H]3C(=O)N(Cc4ccc5c(c4)OCO5)C(=O)[C@@H]3CC[C@@H]12,0.397,0.221 (inactive),-0.141,-0.0349,-0.158,0.257,-0.377,0.789,0.171,0.837
COC(=O)C1=C(C)N(Cc2ccccc2)[C@]23O[C@](C(=O)OC)(C(=O)N2[C@@H]1c1ccccc1)[C@@H](C(=O)OC)[C@H]3C(=O)OC,0.0583 and -0.396,-0.179 (inactive) and -0.813 (inactive),-0.0947 and -0.0892,-0.165 and -0.106,0.266 and -0.244,0.189 and -0.172,-0.429 and -0.258,-0.192 and 0.227,-0.34 and 0.406,-1.07 and 0.249
CC(C)=NOC[C@@H](O)COCc1ccco1,-0.206,1.56 (inactive),-0.0328,-0.132,-0.637,-0.115,-0.353,-2.3,0.397,-0.703
CC(C)OC(=O)C=C1C[C@@H](c2ccccc2)O[C@@H](c2ccccc2)O1,0.799 and 0.915,0.417 (inactive) and 0.224 (inactive),0.168 and 0.308,-0.029 and 0.0219,0.749 and 0.727,2.74 and 1.87,0.809 and 0.779,1.33 and 1.3,0.0745 and 0.626,1.02 and 1.09
C=CC[C@@H](O)c1ccc(OCCO)cc1,-0.155 and -0.308,0.0022 (inactive) and 0.259 (inactive),-0.506 and -0.643,-0.222 and -0.176,0.492 and 0.807,-0.638 and -0.478,-0.585 and -0.612,-0.813 and -0.661,-1.56 and -1.81,-0.831 and -1.48
CC(C)=NOCc1ccc(-c2cn([C@@H]3COC[C@H]3O)nn2)cc1,0.655,0.43 (inactive),-0.0179,-0.131,-0.132,0.355,-0.116,-0.103,0.329,0.0843
C=C[C@H](C)[C@@H](O)c1ccc(OCCO)cc1,0.746 and -0.0233,-0.288 (inactive) and -0.162 (inactive),-0.494 and -0.481,-0.238 and -0.14,0.743 and 0.6,-0.135 and -0.25,-1.16 and -0.0942,-1.42 and -0.873,-1.32 and -0.668,-1.1 and -0.494
C[N+](C)(C)CCCCNC(=O)[C@H]1C[C@H]2C(=O)N[C@@H](CCCC[N+](C)(C)C)C(=O)N2[C@H]1c1cccc(OCCO)c1,-0.741 and -0.3,2.4 (inactive) and 1.3 (inactive),0.0533 and 0.245,-0.0974 and -0.131,0.851 and 0.463,1.38 and 1.49,0.848 and 0.953,0.25 and 1.32,1.17 and 1.53,0.744 and 1.05
C[C@@H]1CC[C@H]2C(=O)N3[C@@H](CC[C@@H](C)[C@@H]3c3ccc(-c4ccco4)cc3)C(=O)N2[C@H]1c1ccc(-c2ccco2)cc1,0.346 and -0.391,0.705 (inactive) and 1.24 (inactive),0.116 and 0.385,0.0079 and 0.0312,0.688 and 0.645,1.12 and 0.0336,0.412 and -0.258,1.3 and 1.1,1.05 and 1.57,1.11 and 1.16
C[C@@H]1CC[C@@H](C(=O)O)N[C@H]1c1ccc(-c2ccco2)cc1,0.0852,-0.122 (inactive),0.0458,-0.16,0.812,0.01,-0.103,0.108,1.1,0.529
